Test systems include NCI-H23 lung; NCI-H226 lung; NCI-H322M lung; HOP-62 NSCLC; NCI-H460 lung; HOP-92 NSCLC; NCI-H522 lung; A549/ATCC NSCLC; 786-0 renal; COLO 205 colon.
Common to all, as to test: NCI-60 one-dose screen, 48 h (100 = growth as untreated, 0 = no growth, -100 = all killed)
Holding throughout (conditions): 10 µM unless noted

This is part of a sample that, as a whole, favours compounds with a hit. Of some 83,000 tested, about 20% had one in any assay.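 A percent growth of 40 corresponds to 60% growth inhibition; 0 means no net growth; -100 means all cells died. Active threshold: below 10.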 A number with no mark means an inactive call. The source made the active and inactive calls.

Growth data for 13 compounds are collected here from PubChem BioAssay (NCI).

Turning to `CC(=O)O[C@H]1CC[C@]2(C)[C@H]3CC[C@]4(C)[C@@H](OC(C)=O)CC[C@H]4[C@@H]3[C@@H](C)[C@]2(O)C1`, the growth in the experiment with NCI-H23 lung was 111%; in the experiment with NCI-H226 lung, 104%; in the experiment with NCI-H322M lung, 106%; with HOP-62 NSCLC it was 105%; with NCI-H460 lung it was 116%; in the experiment with HOP-92 NSCLC, 108%. In addition, the growth is 94.8% in the experiment on NCI-H522 lung, 114% in the experiment with A549/ATCC NSCLC, 103% in the experiment with 786-0 renal and 104% in the experiment with COLO 205 colon.

Turning to `CCC(C)(C)[C@H](NC(=O)[C@H]1CCCCN1C)C(=O)N(C)[C@H](C[C@@H](OC(C)=O)c1nc(C(=O)N[C@@H](Cc2ccccc2)C[C@H](C)C(=O)O)cs1)C(C)C`, the growth is 29.8% in the experiment with NCI-H23 lung; -44.7% (active) in the experiment with NCI-H226 lung; 41.5% in the experiment on NCI-H322M lung; 15% in the experiment on HOP-62 NSCLC; 5.25% (active) in the experiment with NCI-H460 lung; 19.4% with HOP-92 NSCLC. For the same compound, the growth in the experiment with NCI-H522 lung is -32.1% (active); in the experiment on A549/ATCC NSCLC, 13.1%; in the experiment on 786-0 renal it was 10.8%; in the experiment on COLO 205 colon, -51.2% (active).

Turning to `CC[C@H](NC(=O)[C@H]1CCCCN1C)C(=O)N(C)[C@H](C[C@@H](OC(C)=O)c1nc(C(=O)N[C@@H](Cc2ccccc2)C[C@H](C)C(=O)O)cs1)C(C)C`, the growth in the experiment on NCI-H23 lung is 23%; in the experiment with NCI-H226 lung it was 65.7%; in the experiment with NCI-H322M lung, 46.6%; in the experiment with HOP-62 NSCLC, 25.4%; with NCI-H460 lung, 2.71% (active); with HOP-92 NSCLC, 46%. The growth was -19.9% (active) in the experiment with NCI-H522 lung, 10.4% in the experiment with A549/ATCC NSCLC, 10.8% in the experiment on 786-0 renal and -54.5% (active) with COLO 205 colon.

`CC(=O)O[C@H](C[C@H](C(C)C)N(C)C(=O)[C@@H](NC(=O)[C@H]1CCCCN1C)C(C)C)c1nc(C(=O)N[C@@H](Cc2ccccc2)C[C@H](C)C(=O)O)c(C(C)C)s1`: the growth in the experiment on NCI-H23 lung is 22.9%; in the experiment on NCI-H226 lung, 58.9%; in the experiment with NCI-H322M lung it was 35.8%; with HOP-62 NSCLC it was 20%; with NCI-H460 lung, 6.51% (active); with HOP-92 NSCLC, 51.5%. Besides, the growth in the experiment on NCI-H522 lung was -21.1% (active); with A549/ATCC NSCLC, 8.67% (active); in the experiment with 786-0 renal, 16%; in the experiment with COLO 205 colon it was -60% (active).

Take `CCOP1(=O)CC(C)=C(Cl)C(P(=O)(OCC)OCC)C1` (stereo not given): the growth with NCI-H23 lung was 91.5%; with NCI-H226 lung, 103%; in the experiment with NCI-H322M lung, 124%; in the experiment with HOP-62 NSCLC, 93.9%; in the experiment on NCI-H460 lung, 112%; with HOP-92 NSCLC, 89.1%. Moreover, the growth is 71.3% in the experiment with NCI-H522 lung, 90.4% in the experiment with A549/ATCC NSCLC, 115% with 786-0 renal and 94.1% in the experiment on COLO 205 colon.

As to `COc1cccc(C=NC(Cc2cnc[nH]2)C(=O)O)c1O` (stereo not given), the growth was 107% with NCI-H23 lung; 94.8% in the experiment on NCI-H226 lung; 95.5% with NCI-H322M lung; 87.6% in the experiment on HOP-62 NSCLC; 107% with NCI-H460 lung; 56% in the experiment with HOP-92 NSCLC. Moreover, the growth in the experiment with NCI-H522 lung was 59.3%; in the experiment with A549/ATCC NSCLC, 91.5%; in the experiment with 786-0 renal, 97.2%; in the experiment on COLO 205 colon it was 122%.

On to `CNC(=O)Oc1ccc(N(C)C)cc1C(C)C`, for which the growth in the experiment with NCI-H23 lung is 103%; in the experiment with NCI-H226 lung, 92.6%; in the experiment with NCI-H322M lung, 91.1%; in the experiment on HOP-62 NSCLC, 99.5%; in the experiment on NCI-H460 lung, 107%; in the experiment with HOP-92 NSCLC, 100%. For the same compound, the growth with NCI-H522 lung is 92.2%; in the experiment with A549/ATCC NSCLC, 94.9%; in the experiment with 786-0 renal, 102%; in the experiment on COLO 205 colon, 115%.

Consider `O=C(O)C(O)C(O)C1[O][Sb]([c]2ccc([N+](=O)[O-])cc2)[O]C1CO` (stereo not given), for which the growth in the experiment on NCI-H23 lung was 101%; in the experiment with NCI-H226 lung, 93.4%; in the experiment with NCI-H322M lung, 102%; with HOP-62 NSCLC it was 110%; in the experiment with NCI-H460 lung it was 100%; in the experiment with HOP-92 NSCLC it was 102%. Besides, the growth in the experiment with NCI-H522 lung is 94.6%; in the experiment on A549/ATCC NSCLC, 94.4%; in the experiment with 786-0 renal, 104%; in the experiment on COLO 205 colon it was 115%.

As for `CCCCC1(CCC)C(=O)NC(=S)NC1=O`, the growth is 100% with NCI-H23 lung; 106% with NCI-H226 lung; 112% in the experiment on NCI-H322M lung; 99.6% in the experiment with HOP-62 NSCLC; 108% with NCI-H460 lung; 71.4% in the experiment with HOP-92 NSCLC. Also, the growth with NCI-H522 lung is 81.7%; with A549/ATCC NSCLC it was 125%; with 786-0 renal, 93.8%; in the experiment with COLO 205 colon, 112%.

For the compound `COc1ccc(O)c(CNC(=O)CN2CCCC2=O)c1`, the growth in the experiment on NCI-H23 lung was 103%; in the experiment on NCI-H226 lung, 99.4%; in the experiment with NCI-H322M lung, 95.6%; with HOP-62 NSCLC it was 97.1%; with NCI-H460 lung, 97.5%; in the experiment on HOP-92 NSCLC it was 86.1%. Moreover, the growth with NCI-H522 lung is 101%; in the experiment on A549/ATCC NSCLC it was 105%; in the experiment on 786-0 renal, 105%; in the experiment with COLO 205 colon, 100%.

Regarding `CCOc1ccc(/C=C/[N+](=O)[O-])cc1`, the growth in the experiment on NCI-H23 lung is 87.8%; in the experiment on NCI-H226 lung, 81.4%; in the experiment with NCI-H322M lung, 98.5%; in the experiment on HOP-62 NSCLC, 110%; with NCI-H460 lung, 98.2%; in the experiment on HOP-92 NSCLC, 76.6%. In addition, the growth in the experiment on NCI-H522 lung is 96.8%; with A549/ATCC NSCLC it was 78.8%; in the experiment with 786-0 renal it was 92.4%; in the experiment with COLO 205 colon, 94.1%.

As for `COC(=O)[C@@H](C)C[C@H](Cc1ccc2ccccc2c1)NC(=O)c1csc([C@@H](C[C@H](C(C)C)N(C)C(=O)[C@@H](NC(=O)[C@H]2CCCCN2C)C(C)C)OC(C)=O)n1`, the growth in the experiment on NCI-H23 lung was 41.7%; in the experiment on NCI-H226 lung it was 80.2%; in the experiment with NCI-H322M lung it was 68.6%; with HOP-62 NSCLC, 64.7%; in the experiment on NCI-H460 lung it was 24.2%; in the experiment on HOP-92 NSCLC, -5.09% (active). The growth in the experiment on NCI-H522 lung was 22.2%; with A549/ATCC NSCLC, 47.5%; in the experiment on 786-0 renal it was 26.5%; in the experiment on COLO 205 colon it was -37.9% (active).

As to `COc1ccc(/C=C\c2cc(OC)c(OC)c(OC)c2)cc1NC(=O)/C=C/c1cc(OC)c(OC)c(OC)c1`, the growth in the experiment on NCI-H23 lung is 25.7%; in the experiment on NCI-H226 lung it was 46.8%; with NCI-H322M lung, 55.1%; in the experiment on HOP-62 NSCLC, 45.5%; in the experiment with NCI-H460 lung, 55.2%; in the experiment with HOP-92 NSCLC, 55.5%. In addition, the growth in the experiment with NCI-H522 lung is 34.3%; in the experiment with A549/ATCC NSCLC, 56.6%; in the experiment on 786-0 renal, 39.9%; in the experiment on COLO 205 colon, 42.1%.
